Results as given in PubChem BioAssay (Tox21).
Several values for one entry are separate records, joined by “and”; a condition that tells them apart may be missing. Equal values may be shown once. Inconclusive results are not listed. More than one record can exist for a structure, and the calls need not agree. Activity calls are given as the source filed them. Unless noted, calls follow the shape of the dose curve; as a rule, active = well fitted curve in the direction sought with a large enough effect in the repeat runs; inconclusive = weak or mixed curves; inactive = no such curve, though single readings can be large; an effect the other way counts as inactive or inconclusive.

Experiments:
[1] = target: Thyrotropin receptor (Homo sapiens) (UniProt P16473); assay: qHTS assay to identify small molecule antagonists of the thyroid stimulating hormone receptor (TSHR) signaling pathway (AID 1259385; calls by dose curve; also: nearly all actives have a fitted effect of over 20% in size; also: potency is read from the fitted curve at half-maximal effect)
Sequence of Thyrotropin receptor (Homo sapiens) (P16473 whole entry, looked up): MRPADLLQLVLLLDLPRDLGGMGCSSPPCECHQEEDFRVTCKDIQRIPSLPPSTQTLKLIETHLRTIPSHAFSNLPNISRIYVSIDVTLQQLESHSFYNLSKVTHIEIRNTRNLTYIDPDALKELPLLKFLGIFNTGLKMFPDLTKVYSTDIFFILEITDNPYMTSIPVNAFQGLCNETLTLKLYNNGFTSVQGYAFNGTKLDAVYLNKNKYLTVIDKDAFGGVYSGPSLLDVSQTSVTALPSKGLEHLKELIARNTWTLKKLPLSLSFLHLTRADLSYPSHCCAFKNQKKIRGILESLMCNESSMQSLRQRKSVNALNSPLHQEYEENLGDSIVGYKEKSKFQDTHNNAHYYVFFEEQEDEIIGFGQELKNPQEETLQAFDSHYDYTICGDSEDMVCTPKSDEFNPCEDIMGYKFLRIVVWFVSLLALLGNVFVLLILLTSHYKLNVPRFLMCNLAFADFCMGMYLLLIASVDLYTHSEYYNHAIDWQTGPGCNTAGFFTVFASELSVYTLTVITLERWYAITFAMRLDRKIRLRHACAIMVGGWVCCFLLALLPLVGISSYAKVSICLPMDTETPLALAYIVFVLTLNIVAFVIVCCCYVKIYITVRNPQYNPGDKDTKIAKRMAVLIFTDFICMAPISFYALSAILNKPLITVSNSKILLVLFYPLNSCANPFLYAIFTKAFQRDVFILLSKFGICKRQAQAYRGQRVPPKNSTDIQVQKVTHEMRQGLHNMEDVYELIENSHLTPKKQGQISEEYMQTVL
How it was run: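 TSHR-HEK293 cells (800/well) plated 18 h, then compounds with Ro20-1724 and TSH at 1.5 ng/mL final, 30 min at room temperature. cAMP quantified by HTRF (cAMP-d2/anti-cAMP-cryptate, 1 h); 15 concentrations in triplicate.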

[2] = qHTS assay to identify small molecule agonists of the estrogen receptor alpha (ER-alpha) signaling pathway in the presence of an antagonist - cell viability counter screen (AID 1259386);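 also: cells exposed to compounds for 22 h at 37 °C before the viability read; nearly all actives have a fitted effect of over 30% in size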; also: potency is read from the fitted curve at half-maximal effect
How it was run: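 Using estrogen-depleted VM7Luc4E2 cells, the 15-concentration compound series was applied together with 10.0nM ICI-182,780 and incubated 22hr at 37C/5% CO2. Cell viability was then scored by CellTiter-Fluor.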

[3] = target: Progesterone receptor (Homo sapiens) (UniProt P06401); assay: qHTS assay to identify small molecule agonists of the progesterone receptor (PR) signaling pathway (AID 1346784; calls by dose curve; also: nearly all actives have a fitted effect of over 30% in size)
Sequence of Progesterone receptor (Homo sapiens) (P06401 whole entry, looked up): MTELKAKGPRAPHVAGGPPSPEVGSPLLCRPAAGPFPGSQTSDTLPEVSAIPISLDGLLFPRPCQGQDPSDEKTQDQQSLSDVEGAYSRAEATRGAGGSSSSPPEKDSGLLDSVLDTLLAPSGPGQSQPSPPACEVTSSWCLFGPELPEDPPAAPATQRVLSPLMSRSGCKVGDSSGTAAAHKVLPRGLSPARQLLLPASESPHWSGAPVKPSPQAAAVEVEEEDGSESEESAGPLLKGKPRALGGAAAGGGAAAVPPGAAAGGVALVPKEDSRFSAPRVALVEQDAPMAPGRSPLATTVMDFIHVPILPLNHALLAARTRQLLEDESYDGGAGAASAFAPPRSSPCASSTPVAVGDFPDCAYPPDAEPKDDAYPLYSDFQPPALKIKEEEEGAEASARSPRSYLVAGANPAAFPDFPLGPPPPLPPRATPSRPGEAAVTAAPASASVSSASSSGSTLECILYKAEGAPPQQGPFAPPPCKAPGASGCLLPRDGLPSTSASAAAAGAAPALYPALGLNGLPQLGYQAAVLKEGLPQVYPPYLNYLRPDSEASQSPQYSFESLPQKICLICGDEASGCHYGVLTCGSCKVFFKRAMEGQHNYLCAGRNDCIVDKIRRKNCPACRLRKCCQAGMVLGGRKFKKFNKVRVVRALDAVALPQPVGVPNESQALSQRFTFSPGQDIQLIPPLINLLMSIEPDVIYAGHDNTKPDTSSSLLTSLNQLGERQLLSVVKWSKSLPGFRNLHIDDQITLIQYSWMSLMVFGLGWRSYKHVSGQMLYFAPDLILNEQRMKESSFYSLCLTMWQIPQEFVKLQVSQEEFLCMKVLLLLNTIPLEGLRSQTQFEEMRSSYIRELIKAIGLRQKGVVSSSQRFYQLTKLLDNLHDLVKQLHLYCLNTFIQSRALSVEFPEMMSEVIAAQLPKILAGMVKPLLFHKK
How it was run: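 Using charcoal-stripped serum (2%) to limit endogenous steroids, PR-UAS-bla HEK 293T cells received compounds for 16 hr at 37C after 6 hr plating; beta-lactamase FRET fluorescence was recorded following 2 hr substrate loading at room temperature.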

[4] = target: Progesterone receptor (Homo sapiens) (UniProt P06401); assay: qHTS assay to identify small molecule antagonists of the progesterone receptor (PR) signaling pathway (AID 1346795; active = well fitted inhibition curve with a large enough effect in the signal ratio in the repeat runs, not every such curve was filed as active; the % refers to the signal ratio; also: potency is read from the fitted curve at half-maximal effect)
How it was run: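 Inhibition of R5020-induced (1 nM final) beta-lactamase reporter signal in PR-UAS-bla HEK293T cells was scored by FRET fluorescence after overnight (16 hr) compound treatment.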

[5] = qHTS assay to identify small molecule antagonists of the progesterone receptor (PR) signaling pathway - cell viability counter screen (AID 1346798); also: nearly all actives have a fitted effect of over 50% in size; also: potency is read from the fitted curve at half-maximal effect
How it was run: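 ATP content as viability readout: CellTiter-Glo luminescence, 30 min room temperature, in PR-UAS-bla HEK293T cells after 16 hr compound/R5020 treatment at 37C and 5% CO2.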

[6] = qHTS assay to identify small molecule antagonists of the TGF-beta/Smad signaling pathway - cell viability counter screen (AID 1346824); also: nearly all actives have a fitted effect of over 50% in size
How it was run: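 SBE-bla HEK 293T cells, incubated overnight, then compound plus 0.25 ng/mL TGF-beta1 (stock added) for 5 hr at 37 C. Viability was read in the same wells by CellTiter-Glo luminescence after 30 min at room temperature.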

[7] = qHTS assay to identify small molecule agonists of the TGF-beta/Smad signaling pathway - cell viability counter screen (AID 1346829); also: top concentration of the series differs between compounds; nearly all actives have a fitted effect of over 45% in size
How it was run: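 After overnight seating at 37 C and 5% CO2, reporter cells got compounds for 5 hr and FRET substrate for 2 hr; cell viability then came from CellTiter-Glo luminescence.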

[8] = qHTS assay to identify small molecule agonists of the TGF-beta/Smad signaling pathway (AID 1346859; active = well fitted activation curve with a large enough effect in the signal ratio in the repeat runs, not every such curve was filed as active; the % refers to the signal ratio; also: series mostly up to about 77 µM)
How it was run: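 Stable Smad binding element-beta-lactamase HEK 293T cells; 5 hr compound exposure at 37 C under 5% CO2; 2 hr room-temperature substrate step; fluorescence excited at 405 nm, collected at 460 nm and 530 nm.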

[9] = target: Thyrotropin-releasing hormone receptor (Homo sapiens) (UniProt P34981); assay: qHTS assay to identify small molecule antagonists of the thyrotropin-releasing hormone receptor (TRHR) signaling pathway (AID 1346877; active = well fitted inhibition curve with a large enough effect in the repeat runs, not every such curve was filed as active; also: series mostly up to about 51 µM)
Sequence of Thyrotropin-releasing hormone receptor (Homo sapiens) (P34981 whole entry, looked up): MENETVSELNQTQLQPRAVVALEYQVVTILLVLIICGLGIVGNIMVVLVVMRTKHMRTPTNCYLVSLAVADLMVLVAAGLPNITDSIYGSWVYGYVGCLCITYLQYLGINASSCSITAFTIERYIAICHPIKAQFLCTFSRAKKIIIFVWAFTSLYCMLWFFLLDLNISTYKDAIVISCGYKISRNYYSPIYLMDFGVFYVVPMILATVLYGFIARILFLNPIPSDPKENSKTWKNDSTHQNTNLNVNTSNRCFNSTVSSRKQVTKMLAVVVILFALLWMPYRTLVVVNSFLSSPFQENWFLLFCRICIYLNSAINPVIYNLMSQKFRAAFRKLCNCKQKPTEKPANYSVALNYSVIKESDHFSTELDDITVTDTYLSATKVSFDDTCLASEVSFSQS
How it was run: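 Calcium signal in dye-loaded TRHR/HEK293 cells; compounds added 5 min before TRH (1 nM final); fluorescence monitored 3 min at 1 s steps.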

[10] = target: Thyrotropin-releasing hormone receptor (Homo sapiens) (UniProt P34981); assay: qHTS assay to identify small molecule agonists of the thyrotropin-releasing hormone receptor (TRHR) signaling pathway (AID 1346891; calls by dose curve; also: potency is read from the fitted curve at half-maximal effect;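 as to activation: HEK293 cells expressing TRHR with calcium dye readout; series mostly up to about 58 µM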)
How it was run: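 In 1536-format, 1500 TRHR-Hek293 cells per well grew 18 h, took up calcium dye for 2 h at 37 °C, received compound, and were read kinetically; 15-point titrations, triplicates.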

[11] = Human pregnane X receptor (PXR) small molecule agonists, qHTS cell viability counter screen (AID 1346977); also: nearly all actives have a fitted effect of over 50% in size; also: potency is read from the fitted curve at half-maximal effect
How it was run: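 Readout is CellTiter-Fluor fluorescence from PXR-Luc HepG2 cells. Plated cells rested 5hr, then were treated with compounds for 24hr at 37C and 5% CO2, with reagent present during the last hour.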

[12] = Caspase-3/7 induction in HepG2 cells by small molecules, qHTS assay (AID 1346978); also: nearly all actives have a fitted effect of over 15% in size
How it was run: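 Wild-type HepG2 cells, 2,000/well, settled 5 hr at 37 C and 5% CO2, then compound-treated for 17 hr; caspase-3/7 activity read by luminescent Caspase-Glo 3/7 after 30 min at room temperature.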

[13] = Caspase-3/7 induction in CHO-K1 cells by small molecules, qHTS assay (AID 1346980); also: nearly all actives have a fitted effect of over 15% in size
How it was run: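 Wild-type CHO-K1 cells exposed to compounds for 17hr at 37 C, 5% CO2. Caspase-3/7 activity then measured by Caspase-Glo 3/7 luminescence after 30min at room temperature.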

[14] = Caspase-3/7 induction in HepG2 cells by small molecules, qHTS cell viability counter screen (AID 1346981); also: nearly all actives have a fitted effect of over 30% in size; also: potency is read from the fitted curve at half-maximal effect
How it was run: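 After a 5-hr attachment period at 37 C and 5% CO2, wild-type HepG2 cells received compounds in DMSO. Sixteen hours later CellTiter-Fluor was dispensed and the fluorescent signal quantified after a further hour.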

[15] = target: Nuclear receptor subfamily 1 group I member 2 (Homo sapiens) (UniProt O75469); assay: Human pregnane X receptor (PXR) small molecule agonists, qHTS assay (AID 1346982); also: nearly all actives have a fitted effect of over 35% in size; also: potency is read from the fitted curve at half-maximal effect
Sequence of Nuclear receptor subfamily 1 group I member 2 (Homo sapiens) (O75469 whole entry, looked up): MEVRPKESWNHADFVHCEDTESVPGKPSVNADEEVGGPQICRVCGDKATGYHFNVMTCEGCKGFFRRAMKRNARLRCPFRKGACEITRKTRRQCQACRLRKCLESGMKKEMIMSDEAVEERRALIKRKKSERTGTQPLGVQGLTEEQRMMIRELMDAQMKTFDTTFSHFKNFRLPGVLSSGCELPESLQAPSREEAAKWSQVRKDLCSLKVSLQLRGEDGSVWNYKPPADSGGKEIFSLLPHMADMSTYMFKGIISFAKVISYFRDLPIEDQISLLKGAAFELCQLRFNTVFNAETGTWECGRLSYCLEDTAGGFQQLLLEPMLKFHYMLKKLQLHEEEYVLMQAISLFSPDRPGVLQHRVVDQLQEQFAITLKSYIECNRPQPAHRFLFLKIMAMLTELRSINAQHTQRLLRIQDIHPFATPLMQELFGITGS
How it was run: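 Tox21 qHTS; PXR-Luc HepG2; compounds pinned from DMSO; 24 hr, 37 C; ONE-Glo luciferase detection, 30 min room temperature.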

[16] = Caspase-3/7 induction in CHO-K1 cells by small molecules, qHTS cell viability counter screen (AID 1346979); also: nearly all actives have a fitted effect of over 35% in size; also: potency is read from the fitted curve at half-maximal effect
How it was run: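 To flag cytotoxic compounds, treated CHO-K1 wild-type cells were given CellTiter-Fluor at 16hr and read fluorescently after 1hr at 37C; the caspase-3/7 luminescence was measured in these same wells.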

[17] = target: Nuclear receptor subfamily 1 group I member 2 (Rattus norvegicus) (UniProt Q9R1A7); assay: Rat pregnane X receptor (rPXR) activation by small molecules, qHTS assay (AID 1346983); details: rPXR luciferase reporter cells, One-Glo luminescence, 24 h; max activation: stronger effect = higher value; also: nearly all actives have a fitted effect of over 20% in size
Sequence of Nuclear receptor subfamily 1 group I member 2 (Rattus norvegicus) (Q9R1A7 whole entry, looked up): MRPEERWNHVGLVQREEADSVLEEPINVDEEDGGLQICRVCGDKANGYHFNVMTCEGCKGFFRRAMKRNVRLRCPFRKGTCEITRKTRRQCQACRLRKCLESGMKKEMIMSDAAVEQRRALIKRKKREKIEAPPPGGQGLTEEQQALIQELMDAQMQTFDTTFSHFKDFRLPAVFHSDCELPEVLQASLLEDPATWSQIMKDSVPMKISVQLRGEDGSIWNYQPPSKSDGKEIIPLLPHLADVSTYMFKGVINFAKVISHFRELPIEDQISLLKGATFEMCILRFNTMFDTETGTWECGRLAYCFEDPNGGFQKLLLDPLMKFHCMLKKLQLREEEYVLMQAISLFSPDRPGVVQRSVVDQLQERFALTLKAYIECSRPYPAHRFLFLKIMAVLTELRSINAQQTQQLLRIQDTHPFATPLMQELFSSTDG
How it was run: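 Cell-based rPXR activation assay: rPXR cells, 2,000 per well, rested 5hr at 37 C, then exposed to compounds in DMSO for 24 hr at 37 C. Luciferase activity read by One-Glo luminescence after 30 min at room temperature.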

[18] = target: Nuclear receptor subfamily 1 group I member 2 (Homo sapiens) (UniProt O75469); assay: CYP3A4 induction through human pregnane X receptor (PXR) by small molecules, qHTS assay (AID 1346984); also: nearly all actives have a fitted effect of over 40% in size
How it was run: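 Cells (DPX-2; HepG2 with PXR element plus CYP3A4-promoter luciferase) settled 5hr, then were treated 24hr at 37C. A 3hr, 3uM-final Luciferin-IPA step preceded luminescence measurement with One-Glo.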

[19] = target: Nuclear receptor subfamily 1 group I member 2 (Homo sapiens) (UniProt O75469); assay: Human pregnane X receptor (PXR) activation by small molecules, qHTS assay (AID 1346985); also: nearly all actives have a fitted effect of over 40% in size
How it was run: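 DPX-2 cells (HepG2 co-transfected with a PXR response element and a CYP3A4-promoter luciferase construct) were seeded at 2,000 per well, rested 5 hr at 37C, then exposed to DMSO-dissolved compounds for 24 hr. Activation was read as luciferase luminescence.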

[20] = qHTS assay to identify small molecule agonists of the progesterone receptor (PR) signaling pathway - cell viability counter screen (AID 1346799; calls by dose curve; also: nearly all actives have a fitted effect of over 45% in size; also: potency is read from the fitted curve at half-maximal effect)
How it was run: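 Cytotoxicity in PR-bla HEK293T cells: 16 h compound, 37C; CellTiter-Glo added post-FRET read; luminescence after 30 min RT.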
% is scaled to controls: 0 for no effect and ±100 for the full control effect.

O=C(c1ccccc1)c1ccc(O)cc1O
active: Potency [4] 15.7 µM and 19.3 µM | Potency [5] 49.5 µM | Potency [15] 62.3 µM and 61.1 µM
inactive: Potency [1] | Potency [2] | Potency [3] | Potency [6] | Potency [7] | outcome [8] | Potency [9] | Potency [10] | Potency [11] | Potency [12] | Potency [13] | Potency [14]

O=C(COc1ccc(Cl)cc1)N1CCN(Cc2ccc3c(c2)OCO3)CC1
34.4 µM (active) and inactive: Potency [15]
inactive: Potency [1] | Potency [2] | Potency [3] | Potency [5] | Potency [6] | Potency [7] | outcome [8] | Potency [9] | Potency [10] | Potency [12] | Potency [16] | Potency [13] | max activation [17] 0.0978% | Potency [18] | Potency [19]
active: Potency [4] 54.5 µM

CC(C)=CCC/C(C)=C\CO
inactive: Potency [1] | Potency [2] | Potency [3] | Potency [4] | Potency [5] | Potency [7] | outcome [8] | Potency [11] | Potency [12] | Potency [16] | Potency [13] | Potency [14]

O=C=Nc1ccc(Cc2ccc(N=C=O)cc2)cc1
inactive: Potency [1] | Potency [2] | Potency [3] | Potency [5] | Potency [20] | Potency [6] | Potency [7] | outcome [8] | Potency [11] | Potency [12] | Potency [16] | Potency [13] | Potency [14]

O=C(Nc1ccc(Cl)cc1)Nc1ccc(Cl)c(Cl)c1
inactive: Potency [3] | Potency [7] | outcome [8] | Potency [12] | Potency [13] | max activation [17] -13.1% | Potency [18] | Potency [19]
inactive and 33.5 µM (active): Potency [2]
active: Potency [1] 61.1 µM | Potency [11] 7.08 µM and 12.2 µM and 13.3 µM | Potency [16] 19.2 µM and 17.2 µM and 18.8 µM | Potency [15] 7.66 µM

Clc1nc(Cl)c(Cl)c(Cl)c1Cl
inactive: Potency [1] | Potency [2] | Potency [3] | Potency [4] | Potency [5] | Potency [20] | Potency [7] | outcome [8] | Potency [12] | Potency [16] | Potency [13] | Potency [14] | Potency [15]

O=C1OC2(c3cc(Br)c(O)c(Br)c3Oc3c2cc(Br)c(O)c3Br)c2c(Cl)c(Cl)c(Cl)c(Cl)c21
inactive: Potency [1] | Potency [4] | Potency [5] | Potency [20] | Potency [6] | Potency [7] | outcome [8] | Potency [9] | Potency [12] | Potency [13] | Potency [15]
active: Potency [2] 24.4 µM and 13.2 µM | Potency [10] 15.5 µM and 23.6 µM | Potency [11] 2.51 µM and 11.7 µM | Potency [16] 6.87 µM and 14.8 µM | Potency [14] 9.7 µM and 16.6 µM

CN(C)C(=N)N=C(N)N
inactive: Potency [1] | Potency [2] | Potency [4] | Potency [5] | Potency [20] | Potency [6] | Potency [7] | outcome [8] | Potency [9] | Potency [10] | Potency [11] | Potency [12] | Potency [16] | Potency [13] | max activation [17] -2.9%

CC(=O)CC/C=C(\C)CCC=C(C)C
inactive: Potency [1] | Potency [2] | Potency [4] | Potency [5] | Potency [20] | Potency [7] | outcome [8] | Potency [9] | Potency [10] | Potency [11] | Potency [12] | Potency [16] | Potency [13] | Potency [14]
inactive and 54.5 µM (active): Potency [15]

c1cc(N(CC2CO2)CC2CO2)ccc1OCC1CO1 (stereo unspecified)
inactive: Potency [1] | Potency [3] | Potency [20] | Potency [6] | Potency [7] | outcome [8] | Potency [9] | Potency [10] | Potency [13]
active: Potency [2] 54.5 µM | Potency [4] 48.6 µM | Potency [16] 48.6 µM and 27.3 µM | Potency [14] 54.5 µM and 27.3 µM | Potency [15] 48.6 µM and 24.3 µM

CCC(C)CO (stereo unspecified)
inactive: Potency [1] | Potency [2] | Potency [3] | Potency [4] | Potency [5] | Potency [20] | Potency [7] | outcome [8] | Potency [12] | Potency [16] | Potency [13] | Potency [14] | Potency [15]

CCCCCCCCCCCO
inactive: Potency [1] | Potency [2] | Potency [4] | Potency [5] | Potency [20] | Potency [6] | Potency [7] | outcome [8] | Potency [11] | Potency [12] | Potency [16] | Potency [13] | Potency [15]

CN(C)CCN(Cc1cccs1)c1ccccn1
20 µM (active) and inactive: Potency [15]
inactive: Potency [1] | Potency [2] | Potency [4] | Potency [5] | Potency [20] | Potency [6] | Potency [7] | outcome [8] | Potency [12] | Potency [16] | Potency [13] | max activation [17] -1.17% | Potency [18] | Potency [19]

c1ccc2c(c1)c1cccc3ccc4cccc2c4c31
inactive: Potency [1] | Potency [2] | Potency [4] | Potency [5] | Potency [20] | Potency [7] | outcome [8] | Potency [9] | Potency [10] | Potency [11] | Potency [12] | Potency [16] | Potency [13] | Potency [14] | Potency [15]

CC(=O)c1ccccn1
inactive: Potency [1] | Potency [2] | Potency [3] | Potency [4] | Potency [5] | Potency [20] | Potency [7] | outcome [8] | Potency [9] | Potency [10] | Potency [12] | Potency [16] | Potency [13] | Potency [15]

CCCCc1oc2ccccc2c1C(=O)c1cc(I)c(OCCN(CC)CC)c(I)c1
inactive: Potency [1] | Potency [2] | Potency [3] | outcome [8] | Potency [9] | Potency [10] | Potency [13]
active: Potency [5] 24.5 µM and 11.9 µM | Potency [20] 19.5 µM and 13.3 µM | Potency [11] 43.6 µM and 26.6 µM | Potency [16] 48.9 µM | Potency [14] 48.9 µM | Potency [15] 3.09 µM and 4.22 µM

Nc1ccc(S(=O)(=O)Nc2cnc3ccccc3n2)cc1
inactive: Potency [1] | Potency [2] | Potency [4] | Potency [5] | Potency [20] | Potency [6] | Potency [7] | outcome [8] | Potency [12] | Potency [16] | Potency [13] | Potency [15] | max activation [17] 6.27% | Potency [18] | Potency [19]
